High-throughput results as filed in PubChem BioAssay.
AmpC no deterg = qHTS Inhibitors of AmpC Beta-Lactamase (assay without detergent) | Potency, µM (series often up to 57.1 µM), without a hit: at the top dose activity change, negative = inhibition, usual class: inhibitors | AmpC nitrocefin hydrolysis, absorbance 480 nm, 0.0001% Triton | actives 0.52% (n = 330,000) | AID 485341, 2010;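 note: potency is the fitted concentration of half-maximal effect; plate controls were no compound for no effect and no enzyme for full effect; nearly all actives have a fitted effect of over 20% in size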
Target sequence (P00811 whole entry, looked up): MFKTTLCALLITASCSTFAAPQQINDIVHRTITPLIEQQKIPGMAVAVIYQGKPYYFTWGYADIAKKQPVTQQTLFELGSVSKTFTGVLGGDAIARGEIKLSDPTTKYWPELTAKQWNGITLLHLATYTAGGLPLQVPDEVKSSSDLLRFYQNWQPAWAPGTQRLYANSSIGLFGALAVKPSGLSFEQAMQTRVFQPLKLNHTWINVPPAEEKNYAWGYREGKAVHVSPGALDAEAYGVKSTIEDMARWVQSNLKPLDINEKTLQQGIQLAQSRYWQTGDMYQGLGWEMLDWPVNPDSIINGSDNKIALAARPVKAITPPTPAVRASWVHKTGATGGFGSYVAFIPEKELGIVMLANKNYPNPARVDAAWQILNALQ
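20 mM phosphate pH 7.0 + 0.01% (detergent screen) or 0.0001% Triton X-100; 5.3 nM AmpC reagent; cpd preinc 15 min RT; nitrocefin (800 uM stock) to start; A480 q20 s × 4 min; Activity was normalised to no-enzyme and no-compound control wells.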
HCV inhibitor = qHTS Assay for Inhibitors of Hepatitis C Virus (HCV); Huh7.5.1 HCVcc-Cre infection, luciferase reporter, 44 h; Potency, µM (highest dose often 41.8 µM), without a hit: top-dose activity change, negative = inhibition, usual class: inhibitors; actives 3.4% (n = 340,000); AID 651820, 2012; note: potency is the fitted concentration of half-maximal effect
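Luciferase read-out (15 sec integration) after a 15 min room-temperature substrate step quantifies HCVcc-Cre infection. Cells, 1,000 per well, had compound added 4 h post-plating, then virus at ~0.5 moi, and were cultured 44 h.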
AmpC inh detg = qHTS Inhibitors of AmpC Beta-Lactamase (assay with detergent); Potency, µM (top dose mostly 114 µM), for the others: top-dose activity change, negative = inhibition, hits mostly inhibitors; actives 0.041% (n = 370,000); P00811; AmpC hydrolysis of nitrocefin, absorbance 480 nm, 0.01% Triton;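 note: potency is the fitted concentration of half-maximal effect; 0% = no-compound wells and -100% = no-enzyme wells; nearly all actives have a fitted effect of over 25% in size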
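AmpC (5.3 nM in the dispensed reagent) in 20 mM phosphate pH 7.0 with 0.01% (detergent screen) or 0.0001% Triton X-100 was preincubated with compounds for 15 min at room temperature. Nitrocefin was then added from an 800 uM solution, and hydrolysis was followed at 480 nm.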
FMDV inh = High Throughput Screening for Foot and Mouth Disease Virus Antivirals; FMDV antiviral cell-based qHTS; AID 1159524, 2015; actives 1.2% (n = 410,000); Potency, µM (highest dose often 57.9 µM), inactives show at the highest dose activity change, negative = inhibition, actives largely listed as inhibitors; calls by dose curve; tested in HEK293T cells; note: read-out not given here; potency is the fitted concentration of half-maximal effect; nearly all actives have a fitted effect of over 45% in size
HCMV antiviral = qHTS Assay for inhibitors of the human cytomegalovirus (HCMV) | HFF cells, HCMV-luciferase reporter, 72 h; active compounds read low | activity change, negative = inhibition, % at 57.5 µM | actives 4.5% (n = 410,000) | AID 1259415, 2018; in the data active = activity change below about -60%; inconclusive = no clear call, values can overlap the other calls; inactive = above about -39%
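Cell-based, HFFs, 1000 cells/well, 16 h 37C; cpds in DMSO + HCMV-luc, MOI 1 PFU/cell; 72 h 37C; OneGlo luminescence after 5 min RT; norm. to buffer vs Salinomycin 10uM.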
The depositor's hits bear a star; ? = inconclusive; nt = no result given; [ ] = dose if it differs, or a comment. Sampled rows, rich in hits. Any-hit rate of the full collection: about 7.3%. Unless noted, calls come from the whole dose curve; as a rule, active = well fitted curve in the direction sought with a large enough effect; inconclusive = small, poorly fitted or top-dose-only effect, or another doubt; inactive = no such curve, though single readings can be large; an effect the other way counts as inactive or inconclusive. Unless noted, % is set by controls: 0 for no effect and ±100 for the full control effect.

SMILES	AmpC no deterg	HCV inhibitor	AmpC inh detg	FMDV inh	HCMV antiviral
O=C(O)CC(CNS(=O)(=O)c1ccccc1)c1ccccc1 (stereo not drawn)	2.5µM*	?	?	-20%	-75*
Cc1ccc(C)c(NC(=S)NCCc2c[nH]c3ccccc23)c1	-33%	?	4%	2%	-78*
CC(=O)Nc1cc(-c2ccc(N(C)C)cc2)cn2c(-c3ccc(F)cc3)cnc12	nt	nt	nt	-4%	-38
Cc1c(O)nc(SCC(=O)Nc2ccc3c4c(cccc24)CC3)n(-c2ccccc2)c1=O	35µM*	4%	-2%	-15%	14
O=C(Cc1ccc(-n2c(=O)c3sccc3n(CC(=O)Nc3ccccc3F)c2=O)cc1)NCc1ccco1	-23%	19%	-1%	10%	-60*
CCN1C(=O)c2ccccc2Sc2ccc(NC(=O)Nc3ccc(C(C)=O)cc3)cc21	nt	nt	0%	-14%	-26
COc1cccc(Cn2c(=O)ccc3ccccc32)c1	4%	-1%	-5%	22%	-81*
CC(=O)Nc1c2c(nn1-c1cccc(Cl)c1)CS(=O)(=O)C2	-18%	17%	-14%	-7%	?
CC1CCCCN1C(=O)c1ccc2c(c1)N(Cc1ccc(F)cc1)C(=O)c1ccccc1S2(=O)=O (stereo not drawn)	nt	nt	2%	3%	-3
COc1ccc(C(=O)c2sc(Nc3cccc(OC)c3)c(C(=O)Nc3cccc(C)c3C)c2N)cc1	-23%	-24%	2%	-10%	-70*
COc1ccc(CN2CCN(CCc3ccccc3)C(CCO)C2)c(Cl)c1OC (stereo not drawn)	35%	-21%	?	-10%	43
C=Cc1ccc(Cn2c(C)c(C(=O)NCc3ccc4c(c3)OCO4)sc2=O)cc1	nt	nt	nt	-24%	5
Cc1ccc(-c2nc(CS(=O)(=O)CC(=O)N3CC(C)CC(C)C3)c(C)o2)cc1 (stereo not drawn)	40µM*	?	-3%	?	-27
Cc1nc(SCC(=O)NC2CCCC2)c2oc3ccccc3c2n1	nt	nt	nt	-21%	-30
Cc1c(CN(C)C(=O)c2sc3cc(Cl)ccc3c2Cl)cnn1C	122%	22µM*	2%	0%	-84*
CCOC(=O)CN1C(=O)N[C@@H](c2ccccc2)[C@H](C(C)=O)[C@H]1C	nt	17%	nt	-1%	-103*
O=C1C=CC(=O)c2c(O)c(Cl)c(Cl)c(O)c21	nt	nt	nt	-11%	nt
Cc1ccnc(NC(c2ccccc2F)c2ccc3cccnc3c2O)c1 (stereo not drawn)	nt	nt	21%	-10%	-77*
O=C(N[C@@H]1c2ccccc2C2(CCN(C(=O)c3cc4ccccc4oc3=O)CC2)[C@H]1O)c1cccnc1	nt	nt	nt	-4%	nt
COc1cccc(Cn2c(=O)oc3ccccc32)c1	-18%	10%	2%	26%	34
COC(=O)C1c2ccccc2-c2ccccc21	-12%	-11%	0%	-3%	-26
Cn1cc(C(=O)c2ccc(Cl)cc2Cl)cc1C(=O)O	-13%	16%	?	-2%	-1
O=C(C1CCN(c2nc3ccc(Br)cc3s2)CC1)N1CCC2(CC1)OCCO2	70%	3.2µM*	0%	-28%	-33
CCOC(=O)c1sc(NC(=O)CCSC)nc1C	-16%	-8%	?	30%	-17
CC1CCC(C(=O)c2c(O)c3ccccc3oc2=O)CC1 (stereo not drawn)	-45%	?	-13%	-8%	-100*
SMILES	AmpC no deterg	HCV inhibitor	AmpC inh detg	FMDV inh	HCMV antiviral
COc1ccccc1NC(=O)c1nc(SCc2ccc(F)cc2)ncc1Cl	nt	nt	21%	-16%	18
CN(C(=O)CCn1c(=S)oc2ccccc21)c1ccc(F)cc1	-9%	8%	-6%	-5%	-89*
NC(=S)n1[nH]c(-c2ccc([N+](=O)[O-])cc2)c(N=Nc2cccc(Cl)c2)c1=O	-41%	13µM*	-5%	?	-101*
COc1ccccc1C(=O)NCCC(=O)Nc1ccc(S(=O)(=O)N2C(C)CCCC2C)cc1 (stereo not drawn)	31%	10µM*	-6%	-19%	-11
CC1=NNC(=O)/C1=C\c1cn(-c2ccccc2)nc1-c1ccc(Cl)cc1	-36%	?	-1%	10µM*	-102*
COc1ccc(CC(=O)Nc2cc3oc4ccccc4c3cc2OC)cc1	1%	4.5µM*	-6%	67%	63
Cc1cc2oc(=O)cc(CN3CCN(c4ccc(Cl)c(Cl)c4)CC3)c2cc1Cl	nt	nt	nt	-12%	8
CCOc1ccccc1Nc1cc(C)nc2ccccc12	nt	nt	nt	-19%	-62*
COc1cc(C2C(C#N)=C(N)Oc3c2ccc2ccccc32)ccc1OCC(=O)Nc1ccccc1C (stereo not drawn)	-31%	8.9µM*	-5%	-15%	10
COc1cccc(-n2ccnc2SCC(=O)Nc2ccc(Cl)c(Cl)c2)c1	nt	nt	2%	-7%	-61*
O=C(CSc1ccc(-c2cccnc2)nn1)N1CCCc2ccccc21	-12%	nt	8%	nt	?
CC(C)(C)OC(=O)N1Cc2ccccc2C[C@H]1C(=O)NCC(=O)Nc1ccc2c(c1)OCCO2	36%	1%	?	?	-68*
C=CCOc1ccc(Br)cc1/C=N/O	-30%	11µM*	?	-28%	-1
Cc1ccccc1/C=C\c1nc2ccccc2c(=O)[nH]1	-23%	10µM*	-7%	25%	47
C/C(=N\Nc1ccc2nncn2n1)c1ccco1	-4%	-9%	-6%	25%	60
O=C(c1csc(Nc2cccc3ccccc23)n1)N1CCCC1	-22%	-8%	-9%	15%	0
CC(=O)N1CCN(c2ccc(NC(=O)c3ccc(C(C)(C)C)cc3)cc2)CC1	175%	?	0%	nt	-86*
Clc1ccc(-c2cc(C3CCNCC3)[nH]n2)cc1	15%	?	4%	-8%	-5
CC(C)C[C@@H]1COc2cc(NCCCN3CCOCC3)ccc2S(=O)(=O)N1	nt	nt	nt	nt	3
Cc1ccccc1C(=O)N1CCN(c2ccc(NC(=O)c3ccc([N+](=O)[O-])o3)cc2)CC1	-16%	?	-7%	?	-98*
COc1cc(OC)nc(Nc2nc(C(N)Cc3ccc(C(F)(F)F)cc3)cs2)n1 (stereo not drawn)	nt	nt	nt	-23%	-85*
